# GalR3 antag – human GalR3 antagonism. O60755. HEK293 GalR3-CNG cAMP membrane potential fluorescence; galR3 body fused to GalR1 C-terminus. inhibition, % at 3 µM. 360,000 compounds, 0.44% hits;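 active = inhibition above the screen-wide average plus 3 SD, cut at about 13% in these data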;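 also: forskolin and galanin both at EC90 stimulate the cells; cAMP rise reported by CNG channel membrane potential dye signal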
# Target sequence (O60755 1-299 limits assumed): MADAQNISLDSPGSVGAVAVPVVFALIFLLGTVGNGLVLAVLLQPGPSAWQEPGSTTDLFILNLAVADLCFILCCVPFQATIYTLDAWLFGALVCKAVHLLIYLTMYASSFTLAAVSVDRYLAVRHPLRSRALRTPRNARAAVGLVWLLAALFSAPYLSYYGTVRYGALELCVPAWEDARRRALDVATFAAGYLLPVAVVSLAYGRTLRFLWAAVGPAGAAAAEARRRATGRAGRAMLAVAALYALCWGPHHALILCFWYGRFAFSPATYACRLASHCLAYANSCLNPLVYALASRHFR
# 697 NFkB inh – inhibitors of the PMA/ionomycin-induced NF-kB reporter in 697 B cells | 697 B-cell NF-kB luciferase reporter, 16 h | inhibition, % at 4 µM | 330,000 compounds, 0.33% hits | AID 435022; in the data active = inhibition above about 35%
# Gli-Sufu antag – antagonists of Gli-Sufu signaling; Sufu-KO-LIGHT fibroblasts, Gli luciferase reporter luminescence; inhibition, % at 5 µM; 340,000 compounds, 0.74% hits;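 active = inhibition above about 55%, limit read from the data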
# COUP-TFII inh – blocks human COUP-TFII nuclear receptor | P24468 | inhibition, % at 8.6 µM | 370,000 compounds, 0.7% hits | AID 686940 | HEK293T NGFI-A luciferase reporter, luminescence;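 active = inhibition above a per-plate cutoff, mean inhibition of test wells between control levels plus 3 SD, cut at about 38% in these data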;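 also: cells cotransfected with COUP-TFII expression vector driving the NGFI-A reporter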
# Jurkat NFkB inh – inhibitors of the PMA/ionomycin-induced NF-kB reporter in Jurkat cells; PMA/ionomycin-induced NF-kB luciferase reporter, luminescence; 330,000 compounds, 0.53% hits; inhibition, % at 4 µM; in the data active = inhibition above about 50%
# 697 NFkB conf – lowers PMA/ionomycin-induced NF-kB signal in 697 B cells. shares compounds with 697 NFkB inh. 2,000 compounds, 35% hits. inhibition, % at 4 µM. 697 B-cell NF-kB luciferase, 16 h; in the data active = inhibition mostly above about 28%, no sharp cut-off; inactive = mostly below about 22%
# Hits are given with their value; i = inactive; nt = no result shown. A selection: hits, their analogues and other compounds. The true share with any hit is near 2%.
SMILES,GalR3 antag,697 NFkB inh,Gli-Sufu antag,COUP-TFII inh,Jurkat NFkB inh,697 NFkB conf
COc1ccc(-c2ccoc2)cc1[C@H]1[C@H]2C=CC[C@@H](C)[C@@H]2C(=O)N1Cc1ccccc1,i,47,i,i,i,40
COc1ccc(-c2cccc(-c3cc(=O)oc4cc(OC)cc(OC)c34)c2)cc1,i,i,i,i,nt,i
Cc1oc(-c2ccccc2Cl)nc1CSCC(=O)N1CCCC1,i,i,i,i,i,i
N#Cc1c(N)nc2c(c1-c1ccncc1)CCCCC2,i,i,i,i,i,nt
C[C@H]1C(c2ccccc2F)O[C@]2(C[C@H](O)c3c(ccc4ccccc34)O2)C[C@@H]1O (stereo not given in full),nt,nt,nt,i,nt,nt
Cc1ccc(-c2nnc(-c3ccccc3Br)o2)cc1,i,i,i,i,i,i
Cc1ccc(-n2nc3c(=O)n(CCCC(=O)NCc4ccc(F)cc4)nc(C)c3c2C)cc1,i,39,i,i,i,i
Cc1ccc(NC(=O)CCCOc2ccccc2)cc1S(=O)(=O)N1CCOCC1,i,i,i,i,i,nt
CCn1cc(C(=O)O)c(=O)c2cnc(N3CCN(C(=S)NC(=O)c4ccc(Br)cc4)CC3)nc21,nt,84,i,nt,i,26
Cc1ccc(NC(C)c2cc(Cl)ccc2O)cc1 (stereo not given),i,i,i,i,i,nt
O=C(/C=C\Nc1ccccn1)c1ccc(Cl)cc1,i,i,i,i,i,i
O=C(Cn1cnc2ccccc2c1=O)Nc1ccc2c(c1)OCO2,i,i,i,i,i,nt
CC(=O)/C(C#N)=C1\NC(=O)C(Cc2ccccc2Cl)S1 (stereo not given),i,i,i,i,i,i
COc1ccc(S[C@]2(C(=O)N3CCOCC3)CC(=O)N(c3ccc(C#N)cc3)[C@@H]2c2ccc(OC)cc2)cc1,nt,nt,nt,i,nt,nt
COc1ccc(-c2nn(-c3ccccc3)cc2/C=C(\C#N)C(N)=O)cc1[N+](=O)[O-],i,38,i,i,i,i
C=CS(=O)(=O)N(Cc1ccc(C)cc1)[C@@H](CO)C(=O)OC,nt,nt,nt,i,nt,nt
COc1ccccc1N/C=C/c1onc(C)c1[N+](=O)[O-],i,i,i,i,i,nt
O=C(NC1CCN(Cc2ccccc2)CC1)c1cccc(S(=O)(=O)Nc2cc(C(F)(F)F)ccc2Cl)c1,i,i,i,i,i,nt
CCOC(=O)[C@]12CCCC=C1N(CCc1ccc(Cl)cc1)C(=O)[C@@H]2CC(=O)NCCC(C)C,nt,nt,nt,i,nt,nt
O=C(Nc1ccc(Cc2ccncc2)cc1)C1CCC(N2C(=O)C3CC=CCC3C2=O)CC1 (stereo not given),i,i,i,i,i,nt
CCc1ccc(Oc2c(Cl)cnn(-c3ccc(C)cc3)c2=O)cc1,nt,nt,nt,i,nt,nt
Cc1nc2cc(C(=O)N3CCN(C(=O)OCc4ccccc4)CC3)ccc2n1C1CCCC1,nt,nt,nt,i,nt,nt
CC(=O)/C(C#N)=C1\NC(=O)C(Cc2cc(Cl)ccc2Cl)S1 (stereo not given),i,i,i,i,i,i
COc1ccc(C=C(C(C)=O)C(C)=O)cc1OC,i,42.7,i,i,i,30.3
Cc1ccc2nc(-c3ccc(NC(=O)CN4CCN(c5ccccn5)CC4)cc3)sc2c1,i,i,i,i,i,i
SMILES,GalR3 antag,697 NFkB inh,Gli-Sufu antag,COUP-TFII inh,Jurkat NFkB inh,697 NFkB conf
Cc1oc(-c2ccccc2Cl)nc1CSc1nc2c(c(=O)[nH]1)CCC2,i,41,i,i,i,i
Brc1ccc(-c2nn3c(-c4ccccc4)nnc3s2)cc1,nt,nt,nt,i,nt,nt
Nc1nnc(SCC(=O)NCCNC(=O)CSc2nnc(N)s2)s1,i,i,i,i,i,nt
Cc1cc(F)ccc1NC(=O)Nc1ccc2c(c1)OCO2,i,i,i,i,i,nt
O=C(Cc1ccc(Cl)cc1)Nc1ccccn1,i,i,i,i,i,nt
COc1ccc(-n2c(SCC(=O)Nc3ccc4c(c3)OCO4)nc3sc4c(c3c2=O)CCCC4)cc1,nt,nt,nt,i,nt,nt
COc1ccc(C2C3=C(CCCC3=O)Nc3nc(-c4cc(OC)c(OC)c(OC)c4)nn32)cc1OC (stereo not given),i,38,i,i,i,i
O=C(c1cccs1)n1ccc2ccc(-c3ccc4ccn(Cc5ccccc5)c4c3)cc21,nt,nt,nt,i,nt,nt
O=C1CCCc2c1[nH]c1ccc(CN3CCCCC3)cc21,i,38,i,i,i,29
CCN(C(=O)[C@@H]1CC(=O)O[C@@H]1c1ccccc1)c1ccccc1,nt,nt,nt,i,nt,nt
O=C(Nc1ccc(N2CCCC2)cc1)c1cccc(F)c1,i,i,i,i,i,i
CCN(CC)CC(=O)NCc1cc(-c2ccc(OC)cc2)no1,i,i,i,i,i,nt
Cn1c(=O)cc(OCCCC(=O)NCc2ccccn2)c2ccccc21,i,36,i,i,i,31
CC(C)(C)c1ccc(-c2noc(CCC(=O)N3CCOCC3)n2)cc1,i,52,i,i,i,37
CCOC(=O)N1CCN(C(=O)C[C@H]2C(=O)N(CCCOC)C3=CCCCC[C@]32C(=O)OC)CC1,nt,nt,nt,i,nt,nt
O=c1[nH]c2cc([N+](=O)[O-])ccc2c2ccccc12,i,nt,i,i,nt,nt
Cc1ccc(S(=O)(=O)N(C)[C@H]2C[C@H]3c4cc(N5CCOCC5)ccc4CCN3C[C@H]2[C@H](C)O)cc1,nt,nt,nt,i,nt,nt
CCOC(=O)C(C)NC(=O)Cn1ncc2c(=O)oc3ccc(C)cc3c21 (stereo not given),i,i,i,i,i,nt
Cc1ccc(-n2ncc3c(NCc4cccnc4)ncnc32)cc1C,i,i,i,i,i,i
CCN(C(=O)CN1C(=O)NC(c2ccccc2)(c2ccc(C)c(C)c2)C1=O)C1CCCCC1 (stereo not given),i,44,i,i,i,27
CN(C(=O)c1cccc(NC(=O)Cc2ccc(NC(=O)C3CCCN(C(=O)c4ccccc4)C3)cc2)c1)C1CC1 (stereo not given),i,nt,nt,i,nt,nt
O=[N+]([O-])c1ccc(CSc2nnc(Cc3ccccc3)n2-c2ccc(F)cc2)cc1,i,i,i,i,i,nt
Cc1cccc(CNC(=O)NC2CCCCN(Cc3cccc(Cl)c3)C2=O)c1 (stereo not given),nt,nt,nt,i,nt,nt
Cc1cc(C(=O)CSc2nc(N)cc(=O)[nH]2)c(C)n1CC1CCCO1 (stereo not given),i,i,i,i,i,nt
CC(=O)N1CCCN(C(=O)Cn2cnc3ccccc3c2=O)CC1,nt,nt,nt,i,nt,nt
SMILES,GalR3 antag,697 NFkB inh,Gli-Sufu antag,COUP-TFII inh,Jurkat NFkB inh,697 NFkB conf
CCCCCC/C=C/c1ccc(OC)c([C@H]2[C@H]3C=CC[C@@H](C)[C@@H]3C(=O)N2Cc2ccccc2)c1,i,68,i,i,i,28
O=[N+]([O-])c1cnc2ccccc2c1Sc1ccccc1,nt,nt,nt,i,nt,nt
CC(=O)Nc1sc2c(c1C(c1ccc(F)cc1)N1CCOCC1)CCCC2 (stereo not given),i,36.5,i,i,i,i
COc1ccc(CC(=O)NCc2nn(-c3ccccc3)nc2C)cc1OC,i,i,i,i,i,nt
O=C1CC(c2ccc3c(c2)OCO3)CN1 (stereo not given),i,38,i,i,i,i
O=c1nc(Nc2ccc(OCc3ccccc3)cc2)sc2ncccc12,i,i,i,i,i,i
O=C(N/N=C\c1ccc(F)cc1)c1ccc(Cn2cc(Br)c([N+](=O)[O-])n2)o1,i,37.4,i,i,i,i
COc1cccc(-c2nc(CSCC(=O)N3CCc4ccccc43)c(C)o2)c1,i,i,i,i,i,nt
